Measurements taken from PubChem BioAssay (NCATS).
Results filed as inconclusive are left out. Unless noted, the call rests on the fitted dose curve; in most records, active means well fitted curve in either direction with a large enough effect (not every such curve was filed as active); inconclusive means small, poorly fitted or top-dose-only effect, or another doubt; inactive means flat fitted curve, though single readings scatter.

How the values were obtained:
[1] = AP1 Signaling Pathway (AID 357); conditions: ME-180 AP-1-bla reporter, EGF-induced, beta-lactamase ratio, 5 h; at 17.2 µM (top of the series) unless noted;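 further: ME-180 reporter cells stimulated with EGF at its EC50 level; on the % scale 0 is the no-effect control and ±100 the full control effect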
Outline: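 Cells are seeded overnight, exposed to compound titrations and an EC50 level of EGF for 5 hours at 37 °C, then loaded with CCF4 dye for 2.5 hours. Beta-lactamase activity under the AP-1 element is read as a blue/green ratio.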

[2] = NFAT Signaling Pathway (AID 444); conditions: Jurkat NFAT-bla M1, carbachol, beta-lactamase ratio, 5 h; at 17.2 µM (top of the series) unless noted;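 further: carbachol stimulus at about its EC50 of 1 µM final; on the % scale 0 is the no-effect control and ±100 the full control effect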
Outline: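 Jurkat cells carrying an NFAT-driven β-lactamase reporter and co-transfected muscarinic M1 receptor were treated with compound plus carbachol (1 uM final, an EC50 level) for 5 h at 37 °C. CCF4 loading followed for 1 h at RT; 460/530 nm ratio gave %activity.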

[3] = Stat Signaling Pathway (AID 446); conditions: ME-180 (cervical carcinoma) SIE beta-lactamase reporter, IL-6 stimulated, 5 h; at 17.2 µM (top of the series) unless noted;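 further: ME-180 cervical cancer cells given 40 pM IL-6 alongside compound; SIE-controlled beta-lactamase reporter measured as 460/530 nm FRET emission ratio; on the % scale 0 is the no-effect control and ±100 the full control effect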
Outline: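 Overnight-plated ME-180 cells bearing a STAT Inducible Element beta-lactamase reporter; 5 h co-exposure to compound and 40 pM IL-6; values normalized to 300 pM IL-6 and 125 nM JAK inhibitor controls.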

[4] = target: Glucocorticoid receptor (Homo sapiens) (UniProt P04150); assay: GR-GFP Redistribution (AID 450;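 active means compounds whose dose series gives a full or clear partial fitted curve of increased nuclear translocation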; further: potency means the concentration at half of the fitted maximal effect)
Chain of Glucocorticoid receptor (Homo sapiens) (P04150 whole entry, looked up): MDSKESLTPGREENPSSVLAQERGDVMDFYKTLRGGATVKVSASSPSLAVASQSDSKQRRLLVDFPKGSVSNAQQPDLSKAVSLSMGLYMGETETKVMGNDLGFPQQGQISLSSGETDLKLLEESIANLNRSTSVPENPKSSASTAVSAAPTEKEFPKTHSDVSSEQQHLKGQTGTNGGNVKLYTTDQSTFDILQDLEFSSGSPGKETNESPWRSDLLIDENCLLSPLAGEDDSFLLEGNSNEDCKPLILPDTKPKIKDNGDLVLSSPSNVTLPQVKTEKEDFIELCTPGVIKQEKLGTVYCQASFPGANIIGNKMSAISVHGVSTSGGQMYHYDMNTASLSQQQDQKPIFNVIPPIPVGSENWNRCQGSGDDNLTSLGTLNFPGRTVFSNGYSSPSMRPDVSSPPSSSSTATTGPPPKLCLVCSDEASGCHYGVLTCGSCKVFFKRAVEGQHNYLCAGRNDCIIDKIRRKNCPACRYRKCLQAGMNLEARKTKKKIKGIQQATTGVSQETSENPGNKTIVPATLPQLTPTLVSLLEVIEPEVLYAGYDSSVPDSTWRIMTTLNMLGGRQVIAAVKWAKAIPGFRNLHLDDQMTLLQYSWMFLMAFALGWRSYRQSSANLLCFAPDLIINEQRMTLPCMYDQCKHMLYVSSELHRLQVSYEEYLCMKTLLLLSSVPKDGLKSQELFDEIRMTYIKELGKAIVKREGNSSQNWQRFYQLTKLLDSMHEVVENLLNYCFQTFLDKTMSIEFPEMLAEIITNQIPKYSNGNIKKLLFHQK

N#CCc1nc2c3c4c(sc3ncn2n1)CCCC4
inactive: activity change, negative = inhibition [1] -0.68% | activity change, negative = inhibition [2] -9.45% | activity, negative = inhibition [3] 5.72% | Potency [4] > 20.6 µM

CCOc1ccc(C2/C(=C(/O)c3ccc(F)cc3)C(=O)C(=O)N2CCCN(C)C)cc1 (configuration not stated)
inactive: activity change, negative = inhibition [1] 10.1% | activity change, negative = inhibition [2] 5.42% | activity, negative = inhibition [3] 6.85% | Potency [4] > 20.6 µM

CCCOc1cccc(-c2nnc(N)s2)c1
inactive: activity change, negative = inhibition [1] -15.9% | activity change, negative = inhibition [2] -11.9% | activity, negative = inhibition [3] -2.76% | Potency [4] > 20.6 µM

CC(C)Oc1ccc(/C(O)=C2/C(=O)C(=O)N(CCN(C)C)C2c2ccco2)cc1 (configuration not stated)
inactive: activity change, negative = inhibition [1] -1.52% | activity change, negative = inhibition [2] -2.83% | activity, negative = inhibition [3] 8.49% | Potency [4] > 20.6 µM

CCCCCOC(=O)Cc1c(C)nc(-c2ccccc2)[nH]c1=O
inactive: activity change, negative = inhibition [1] -3.29% | activity change, negative = inhibition [2] 8.16% | activity, negative = inhibition [3] 4.57% | Potency [4] > 20.6 µM

N#Cc1c(SCC(=O)O)nc(N2CCCCC2)c2c1CCCC2
inactive: activity change, negative = inhibition [1] 6.2% | activity change, negative = inhibition [2] 10.4% | activity, negative = inhibition [3] -7.23% | Potency [4] > 20.6 µM

Cc1ccc(-c2nnc(OCCN3CCOCC3)c3ccccc23)cc1
inactive: activity change, negative = inhibition [1] -9.96% | activity change, negative = inhibition [2] 5.38% | activity, negative = inhibition [3] -1.56% | Potency [4] > 20.6 µM

CC1(C)Cc2c(sc3nc4n(c(=O)c23)CCC4)CO1
inactive: activity change, negative = inhibition [1] -2.8% | activity change, negative = inhibition [2] 2.28% | activity, negative = inhibition [3] -2.43% | Potency [4] > 20.6 µM

CCCOC(=O)C1[C@H]2C(=O)N(Cc3ccco3)C[C@]23C=C[C@H]1O3 (some centres not stated)
inactive: activity change, negative = inhibition [1] 0.485% | activity change, negative = inhibition [2] 2.35% | activity, negative = inhibition [3] 4.93% | Potency [4] > 20.6 µM

S=c1[nH]nc(-c2ccco2)n1C1CCCCC1
inactive: activity change, negative = inhibition [1] -7.16% | activity change, negative = inhibition [2] 12.4% | activity, negative = inhibition [3] 1.34% | Potency [4] > 20.6 µM

Cc1cc2c(c(=O)o1)C(CC(C)C)C(C#N)=C(N)O2 (configuration not stated)
inactive: activity change, negative = inhibition [1] 14.1% | activity change, negative = inhibition [2] 4.64% | activity, negative = inhibition [3] 1.38% | Potency [4] > 20.6 µM

Cn1cc(C(=O)NCN2CCCCC2)c2ccccc21
inactive: activity change, negative = inhibition [1] -2.91% | activity change, negative = inhibition [2] -0.662% | activity, negative = inhibition [3] 3.15% | Potency [4] > 20.6 µM

O=C(O)C(Cc1c[nH]c2ccccc12)NS(=O)(=O)c1cccc2nsnc12 (configuration not stated)
inactive: activity change, negative = inhibition [1] 4.19% | activity change, negative = inhibition [2] 3.61% | activity, negative = inhibition [3] 6.46% | Potency [4] > 20.6 µM

C=C(C)CN1CCN(c2c(CCC#N)c(C)c(C#N)c3nc4ccccc4n23)CC1
inactive: activity change, negative = inhibition [1] 6.83% | activity change, negative = inhibition [2] 20% | activity, negative = inhibition [3] 9.9% | Potency [4] > 20.6 µM

c1csc(Cc2nn3c(-c4ccncc4)nnc3s2)c1
inactive: activity change, negative = inhibition [1] -25% | activity change, negative = inhibition [2] 5.73% | activity, negative = inhibition [3] -2.56% | Potency [4] > 20.6 µM

Cc1nc(-c2c(-c3ccc(O)cc3O)noc2C(F)(F)F)cs1
inactive: activity change, negative = inhibition [1] -11.8% | activity change, negative = inhibition [2] -22% | activity, negative = inhibition [3] -18.8% | Potency [4] > 20.6 µM

Cc1cc(SCCC(=O)O)nc2ccccc12
inactive: activity change, negative = inhibition [1] 0.423% | activity change, negative = inhibition [2] -5.26% | activity, negative = inhibition [3] 6.44% | Potency [4] > 20.6 µM

Cc1ccc(NC(=O)CSc2nnc(-c3ccco3)c(-c3ccco3)n2)cc1
inactive: activity change, negative = inhibition [1] 0.107% | activity change, negative = inhibition [2] -24.9% | activity, negative = inhibition [3] -23.9% | Potency [4] > 20.6 µM
